High-throughput results (PubChem BioAssay)
The list is not random: actives were taken first. Their share in the collection is about 17%.
DT40 TDP1 no CPT = qHTS for Inhibitors of human tyrosyl-DNA phosphodiesterase 1 (TDP1): qHTS in cells in absence of CPT | DT40 Tdp1-/- hTDP1 cells, no CPT, ATP luminescence, 48 h | actives 15% (n = 420,000) | AID 686978, 2013 | Potency, µM (highest dose often 46.2 µM), usual class: inhibitors; also: nearly all actives have a fitted effect of over 55% in size
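DT40 Tdp1-/-;hTDP1 cells, no CPT (DMSO vehicle only), 400 cells/well; compounds pin-transferred; ≥48 hr, 37 °C; CellTiter-Glo 30 min RT dark, luminescence read.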
TGFb SMAD3 inh = inhibitors of TGF-b signaling | HepG2 CAGA-GFP TGF-b/SMAD3 reporter, GFP fluorescence, 18 h; TGF-beta stimulated, 500 pg/mL final | Potency, µM (titrated, usually from 46.1 µM), usual class: inhibitors | actives 1.2% (n = 410,000) | AID 588855; also: nearly all actives have a fitted effect of over 65% in size
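Using HEPG2 CAGA-GFP reporter cells at 1000 cells/well, we pinned test compounds, stimulated with recombinant TGF-beta (500 pg/mL final) and measured total well GFP after 18 h.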
HT1080NT lethal = kills 2HG-producing HT-1080-NT fibrosarcoma cells | Potency, µM (top dose mostly 46.1 µM), usual class: cytotoxic | HT-1080-NT fibrosarcoma viability, CellTiter-Glo ATP luminescence, 48 h | actives 1.6% (n = 360,000);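 also: NT is the 2HG producing partner of a matched IDH1 knockdown line; nearly all actives have a fitted effect of over 55% in size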
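HT-1080-NT; 750 cells/well; 5% FBS RPMI; 48 h compound, 37 degrees C; CellTiter-Glo luminescence; curve fitting and curve-class assignment.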
DT40 TDP1 CPT = DT40-hTDP1 cell growth loss with CPT. chicken DT40 Tdp1-/-;hTDP1 cells + 20 nM CPT, ATP luminescence, 48 h. Potency, µM (highest dose often 46.2 µM), usual class: inhibitors. actives 12% (n = 420,000). AID 686979; also: nearly all actives have a fitted effect of over 55% in size
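Cell growth measured by CellTiter-Glo luminescence after a minimum 48 h, 37 C compound exposure with 20 nM CPT in Tdp1-knockout DT40 cells stably expressing hTDP1, seeded 400/well; qHTS titration format.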
HT1080 IDH1KD tx = kills HT-1080 cells with IDH1 knockdown; HT-1080 IDH1 knockdown viability, ATP luminescence, 48 h; Potency, µM (series often up to 46.1 µM), hits mostly cytotoxic; actives 2% (n = 360,000)
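Using the IDH1-knockdown HT-1080 line run in the same batch and compound series as the NT line, viability after 48 h at 37 °C was determined by CellTiter-Glo luminescence and expressed as % activity.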
HepG2 viability = counter-screen for TGF-b inhibitors: cytotoxicity in HepG2 cells | actives 0.76% (n = 410,000) | Potency, µM (titrated, usually from 46.1 µM), usual class: cytotoxic | HepG2 CAGA-GFP viability, ATP luminescence, 18 h
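HepG2 CAGA-GFP cells (1000/well, DMEM with 1% FBS) received compound, then TGF-beta at 500 pg/mL final, and were incubated 18 hours at 37 degrees C. Viability was read by CellTiter-Glo luminescence. Media-only wells were set as complete cell-killing and DMSO as no toxicity.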
Hits are given with their value; ! = a repeat was not active. Calls follow the shape of the dose curve; as a rule, active = well fitted curve in the direction sought with a large enough effect; inconclusive = small, poorly fitted or top-dose-only effect, or another doubt; inactive = no such curve, though single readings can be large; an effect the other way counts as inactive or inconclusive.

How did CNCCC=C1c2ccccc2C=Cc2ccccc21 do in these assays?
DT40 TDP1 no CPT: 13µM; TGFb SMAD3 inh: inactive; HT1080NT lethal: 21µM; DT40 TDP1 CPT: 16µM; HT1080 IDH1KD tx: 15µM; HepG2 viability: inactive

Results for CCCCN(CC)CCNC(=O)c1cc2c(=O)n(CC)c3ccccc3c2s1 ?
DT40 TDP1 no CPT: 21µM; TGFb SMAD3 inh: inactive; HT1080NT lethal: inactive; DT40 TDP1 CPT: 16µM; HT1080 IDH1KD tx: inactive; HepG2 viability: 13µM!

What do the screens show for `CC(C)CNC(=O)c1cn(C2CCN(Cc3nc4ccccc4s3)CC2)nn1`?
DT40 TDP1 no CPT: inactive; DT40 TDP1 CPT: inactive

What do the screens show for `Cc1ccc(C)c(NC(=S)N/N=C2/CCCCc3ccccc32)c1`?
DT40 TDP1 no CPT: inconclusive; TGFb SMAD3 inh: inactive; HT1080NT lethal: inactive; DT40 TDP1 CPT: inconclusive; HT1080 IDH1KD tx: inconclusive; HepG2 viability: inactive

Results for Cc1ccc(NC2=C(N3CCCCC3)C(=O)c3ccccc3C2=O)cc1 ?
DT40 TDP1 no CPT: 2.3µM; TGFb SMAD3 inh: inconclusive; HT1080NT lethal: inconclusive; DT40 TDP1 CPT: 2.6µM; HT1080 IDH1KD tx: inconclusive; HepG2 viability: inactive

How did CCc1cccc(C)c1NC(=O)Cn1cc2c(n1)CCCCC2 do in these assays?
DT40 TDP1 no CPT: inconclusive; TGFb SMAD3 inh: inactive; DT40 TDP1 CPT: inconclusive; HepG2 viability: inactive

What do the screens show for `Nc1ccc(C(=O)N/N=C/c2cn(Cc3cccc(F)c3)c3ccccc23)cc1`?
DT40 TDP1 no CPT: inconclusive; TGFb SMAD3 inh: 1.26µM; HT1080NT lethal: inactive; DT40 TDP1 CPT: inconclusive; HT1080 IDH1KD tx: inactive; HepG2 viability: inactive

How did CC(=O)Nc1ccc(S(=O)(=O)Nc2cc([N+](=O)[O-])ccc2C)cc1 do in these assays?
DT40 TDP1 no CPT: inconclusive; TGFb SMAD3 inh: inactive; HT1080NT lethal: inactive; DT40 TDP1 CPT: inconclusive; HT1080 IDH1KD tx: inactive; HepG2 viability: inactive

How did CC1Cc2nc(SCC(=O)Nc3ccc4c(c3)OCO4)n(Cc3ccccc3)c(=O)c2S1 (centres undefined) do in these assays?
DT40 TDP1 no CPT: inconclusive; TGFb SMAD3 inh: inactive; HT1080NT lethal: inactive; DT40 TDP1 CPT: 16µM; HT1080 IDH1KD tx: inactive; HepG2 viability: inactive

Results for Cc1cc(C)cc(N(C(=O)Cc2cccs2)C(C(=O)NC2CCCCC2)c2ccccn2)c1 (centres undefined) ?
DT40 TDP1 no CPT: inconclusive; TGFb SMAD3 inh: inactive; HT1080NT lethal: inactive; DT40 TDP1 CPT: inconclusive; HT1080 IDH1KD tx: inactive; HepG2 viability: inactive

Results for CCOC(=O)c1cc(OC(C)=O)c2ccc(OC)c(OC)c2c1 ?
DT40 TDP1 no CPT: 23.1µM; TGFb SMAD3 inh: inactive; HT1080NT lethal: inconclusive; DT40 TDP1 CPT: inconclusive; HT1080 IDH1KD tx: inactive; HepG2 viability: inactive

What do the screens show for `O=C(O)C1C2CCC(C2)C1C(=O)Nc1cccc([N+](=O)[O-])c1` (centres undefined)?
DT40 TDP1 no CPT: inactive; TGFb SMAD3 inh: inactive; HT1080NT lethal: inactive; DT40 TDP1 CPT: inactive; HT1080 IDH1KD tx: inactive; HepG2 viability: inactive

How did COc1ccc(Cc2c(C(C)(C)C)nc3c(C)cc(Br)cn23)c(C)c1 do in these assays?
DT40 TDP1 no CPT: 23.1µM; TGFb SMAD3 inh: inactive; HT1080NT lethal: inactive; DT40 TDP1 CPT: 18.4µM; HT1080 IDH1KD tx: inactive; HepG2 viability: inactive

Results for ClN=C1C=CC=CC1=NCl ?
DT40 TDP1 no CPT: inconclusive; TGFb SMAD3 inh: inconclusive; HT1080NT lethal: inactive; DT40 TDP1 CPT: 16µM; HT1080 IDH1KD tx: inactive; HepG2 viability: inactive

How did CCOc1c(OC)cccc1C1CC(=O)Nc2cc3c(cc21)OCCO3 (centres undefined) do in these assays?
DT40 TDP1 no CPT: inconclusive; TGFb SMAD3 inh: inactive; HT1080NT lethal: inconclusive; DT40 TDP1 CPT: inconclusive; HT1080 IDH1KD tx: inconclusive; HepG2 viability: inactive
